# Source: PubChem (National Center for Advancing Translational Sciences (NCATS))
# Pf Dd2 growth – Plasmodium falciparum Dd2 growth inhibition | P. falciparum Dd2 growth, SYBR Green, 72 h | Potency, µM (doses to about 28.9 µM), inactives show at the top dose activity, negative = inhibition, most hits filed as inhibitors | 120,000 compounds, 4.3% hits | AID 1347417; active = well fitted inhibition curve with a large enough effect;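 note: plate controls were DMSO vehicle for no effect and reference drug for full effect; nearly all actives have a fitted effect of over 65% in size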
#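 Infected erythrocytes (Dd2, 0.3% parasitemia, 2.5% hematocrit final) are added to compound in RPMI-1640/Albumax II medium, grown 72 h at 37C in low oxygen, then lysed with saponin/Triton-X containing SYBR Green and read by fluorescence.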
# * marks the source's active call; other numbers are inactive results; i = inactive; [ ] = another dose, or the depositor's remark. This excerpt belongs to a sample that is enriched for hits. Potency is the fitted concentration of half-maximal effect.
SMILES,Pf Dd2 growth
Fc1ccc(CN2Cc3[nH]cnc3C[C@H]2c2nc(-c3ccc(Cl)cc3)no2)cc1,-2%[44.1 µM]
COc1ccc(CN2CC[C@H]3COC(=O)N3c3ccc(OC)cc3C2)cc1,-20%[44.1 µM]
Cc1cccc(C)c1OCCn1c(C2CC(=O)N(Cc3ccc(F)cc3)C2)nc2ccccc21 (centres undefined),2.5µM*
Cc1cc(N2C[C@@H](C)[C@@](C)(O)C2)nc(N2CCCCC2)n1,-14%
CCCN(C)C(=O)c1onc(-c2ccc(OC)cc2)c1[C@H](C)O,-14%[44.1 µM]
O=C(c1ccc(F)c(Cl)c1)N1C[C@@H](CO)[C@H](c2ccncc2)C1,-8%
OCC1(Cc2cccc(Cl)c2)CCCNC1 (centres undefined),11µM*
CCOc1ccc(-c2nnc(SCC(=O)Nc3ccc(C)cc3Cl)o2)cc1,13%
CCOc1ccccc1CNCCSc1nnnn1C,i
CCc1ccc(CSc2nc(-c3ccccc3F)nc3c2Cc2c(CO)cnc(C)c2O3)cc1,10µM*
COc1ccc(S(=O)(=O)N2CCc3c(C(=O)NCc4cccc(F)c4)cccc32)cc1,i
Cc1noc2c(-c3cccc(O)c3)cc(-c3ccccc3)nc12,-28%[44.1 µM]
CCOC(=O)N1CCc2c(sc3c2c(=O)n(-c2ccc(Cl)cc2)c(=O)n3Cc2cccc(C)c2)C1,-6%
CC(C)c1nncn1C1CCN(S(=O)(=O)c2cc(F)cc(F)c2)CC1,-9%
Cc1noc(C)c1[S+](=O)([O-])N1CCC2(CC1)OCCN(c1ccc(F)cc1)C2=O,-20%[44.1 µM]
CC[C@H]1CN(S(=O)(=O)c2ccccc2)CC[C@H]1CC(=O)N1CCOCC1,i
CCc1ccc(C(=O)c2cn(CC(=O)Nc3ccc(Cl)cc3)c3cc4c(cc3c2=O)OCO4)cc1,-28%
CCCCCNC(=O)CC(c1cccc(OC)c1OC)c1c[nH]c2c(CC)cccc12 (centres undefined),-21%
N#Cc1ccc(OCc2nc3c(n2Cc2ccccc2)C(=O)N(CC2CC2)CCN3)cc1,10µM*
COc1ccccc1N1CCN(C(=O)c2cnn(C(C)(C)C)c2C2CCN(C(=O)OC(C)(C)C)CC2)CC1,6.3µM*
O=C(Nc1ccc(Br)cc1)c1ccc(Br)c(S(=O)(=O)N2CCCCC2)c1,-6%
COc1ccc(Cl)cc1C(=O)N1C[C@@H](CO)[C@H](c2ccccn2)C1,22%
COc1cccc(CN2CCC3(CC2)CC(c2ccccc2)C(=O)N3C)c1 (centres undefined),-20%
O=C(c1ccccc1)N1Cc2ccccc2CC2(CCN(CC3CCNC3)C2)C1 (centres undefined),3%
Cc1cc(C)cc(N2CCC(NC(=O)c3cc(F)cc(F)c3)C2=O)c1 (centres undefined),i
SMILES,Pf Dd2 growth
COc1cc(NC(=O)N[C@H]2CO[C@H]3[C@@H]2OC[C@@H]3Nc2nccc(-c3ccc(N(C)C)cc3)n2)cc(OC)c1,13µM*
COc1cccc(CC(=O)N2CCCn3nc(C)c(-c4ccnn4C(C)C)c32)c1,-19%[44.1 µM]
O=C(c1ccccc1F)N1CCCC(CO)(Cc2ccccc2F)C1 (centres undefined),-8%
COCCNC(=O)c1nc(-c2cccnc2)c2cnccn12,0%[44.1 µM]
CCC(Oc1ccccc1)C(=O)Nc1cccc(OCc2cc(=O)n3cccc(C)c3n2)c1 (centres undefined),i
O=C(Nc1ccc(F)cc1)Nc1csc2c1CCCC2,10µM*
O=C(NCc1cc2n(n1)CCNC2)C(c1ccccc1)C1CCCC1 (centres undefined),-30%
CCCNC(=O)N1CCc2c(sc3ncnc(N4CCN(C)CC4)c23)C1,-5%
c1cc(-c2nc(C3CCOC3)nn2Cc2ccc3c(c2)OCO3)[nH]n1 (centres undefined),-12%
COCCN1C(=O)c2ccccc2C(C(=O)NCc2ccc(F)cc2)C12CCCC2 (centres undefined),-19%
COc1ccc(OCCn2cc(C(=O)c3ccco3)c3ccccc32)cc1,1µM*
O=C(c1cc(-c2ccccc2)n[nH]1)N1CCC2(CC1)N=C(c1ccccc1)NO2,i
COc1ccc(-c2noc(-c3cccn3CC(=O)N3CCc4ccccc43)n2)cc1F,25%
COc1cc(NC(=O)c2cc3c(s2)-c2ccccc2OC3)cc(OC)c1OC,5.6µM*
Cc1nc2c(c(-c3ccc(Cl)cc3)n1)CN([S+](=O)([O-])c1c(C)noc1C)CC2,i
COCC(=O)NC1CCC12CCN(C(=O)c1ccoc1)CC2 (centres undefined),8%
COCC1CN(C2CCC2)CC12CCN(C(=O)c1ccoc1)CC2 (centres undefined),6%
Cc1c(-c2ccc(Br)cc2)c(=O)oc2ccc(OC(=O)N3CCOCC3)cc12,i
Cc1nc2ccccn2c1C(=O)NC(C)c1cnn(-c2ccccn2)c1C (centres undefined),0%
Cc1ccc(NC(=O)CSc2cn(CC(=O)N3CCCCCC3)c3ccccc23)cc1,-2%
O=S1(=O)CCC(S(=O)(=O)N2CCOCC2)C1 (centres undefined),-3%
CCN(CC)Cc1nc(C2(O)CCN(Cc3ccccc3)CC2)cs1,-16%[44.1 µM]
Cc1ccc(NC(=O)C2CCC(CNS(=O)(=O)c3cccc4nsnc34)CC2)c(Cl)c1 (centres undefined),i
CCCN(Cc1ccc(S(=O)(=O)NC)cc1)Cc1ccccc1OC,-20%
Cc1nccn1CCNC(=O)C1CCCCC(=O)N1Cc1ccccc1 (centres undefined),10%
SMILES,Pf Dd2 growth
CCOc1ccc(C(=O)NC2CCN(c3cnn(CC)c(=O)c3)CC2)cc1,i
CCN(C(=O)c1cc2c(=O)oc3ccccc3c2s1)c1cccc(C(F)(F)F)c1,-4%
CCOC(=O)c1ccc(NC(=O)c2cn(-c3ccccc3)nc2-c2ccc(C)cc2)cc1,4%
Cc1noc2c(NC(C)C)cc(-c3cccc(C(F)(F)F)c3)nc12,-4%[44.1 µM]
CN1CC(=O)N(C2CCCNC2)Cc2c(NCCO)ncnc21 (centres undefined),15%
O=C(c1ccc(CC2CCN(C(=O)c3ccccn3)CC2)cc1)N1CCOCC1,-14%
COc1cc2nc(SCC(=O)Nc3ccc(F)cc3)n3nc(CCn4c(C)nc5ccccc54)nc3c2cc1OC,i
COc1ccc(-c2cc(N3CCCN(C(=O)CCCc4ccccc4)CC3)n[nH]2)cc1,2.2µM*
COc1ccc(C(=O)N2CCC3(CC2)NC(=O)N(Cc2ccccc2)C3=O)cc1OC,i
CCCn1cc(S(=O)(=O)c2ccc(C)c(C)c2)c(=O)c2cc(F)c(N3CCC(C)CC3)cc21,-10%
COc1ccccc1OCCNC(=O)c1cc2n(n1)CC(c1ccc(Cl)cc1)OC2 (centres undefined),-30%
CCN1c2cc(C(=O)Nc3ccc(Cl)c(F)c3)ccc2C(=O)N2CCCCC21 (centres undefined),-24%
CCOC(=O)c1c(C)sc(-c2c(-c3cccc(Cl)c3)[nH]c3c2c(=O)n(C)c(=O)n3C)c1O,146%
O=C([C@@H]1C[C@H](Oc2cccnc2)CN1C(=O)COc1ccccc1)N1CCCC1,-4%
COc1cc(Cl)ccc1OCc1nc2c(n1Cc1ccccc1)C(=O)N(Cc1ccccc1C#N)CCN2,-9%
CCOC(=O)C1CCCN(C(=O)Cn2ncc3c4ccccc4n(C)c3c2=O)C1 (centres undefined),-23%
